Activity calls are given as the source filed them.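 How the source made its calls: active means compounds that lower viability of the colon cancer cells in the luminescence readout, with no numeric limit stated; inactive means the rest.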 Non-standard residues stand in square brackets, D forms with d. Residues, ends and D or L forms follow the SMILES beside them. pGlu = O=C1CC[C@@H](C(=O)O)N1
assay: CellTiter-Glo luminescent readout of SW480 viability loss, NPC library primary (AID 1117343); conditions: CellTiter-Glo luminescence; at 20 µM (top of the series)

Row | SMILES | viability decrease (inhibition)
1 | Cc1cccc(C)c1NC(=O)CN(CC(=O)O)CC(=O)O | 43.5% (inactive)
2 | CCCCCCCCCCOCC(O)CN (centres undefined) | 102% (active)
3 | Nc1ccc([N+](=O)[O-])c(C(F)(F)F)c1 | -16.7% (inactive)
4 | CC1(C)OC[C@@H]2O[C@@]3(C(=O)O)OC(C)(C)O[C@H]3[C@@H]2O1 | 26.9% (inactive)
5 | CC(O)CCCCn1c(=O)c2c(ncn2C)n(C)c1=O (centres undefined) | 3.8% (inactive)
6 | CC(=O)OC[C@H]1O[C@@](COC(C)=O)(O[C@H]2O[C@H](COC(C)=O)[C@@H](OC(C)=O)[C@H](OC(C)=O)[C@H]2OC(C)=O)[C@@H](OC(C)=O)[C@@H]1OC(C)=O | 16.6% (inactive)
7 | CCc1oc2ccccc2c1C(=O)c1cc(I)c(O)c(I)c1 | 101% (active)
8 | CCCCC(C)(O)CC=C[C@H]1[C@H](O)CC(=O)[C@H]1CCCCCCC(=O)OC (some centres undefined) | -17.2% (inactive)
9 | O=C1c2ccccc2CCc2ccccc21 | -8.4% (inactive)
10 | Nc1c(NC/C=C\COc2cc(CN3CCCCC3)ccn2)c(=O)c1=O | -4.4% (inactive)
11 | Oc1ccccc1-c1nnco1 | 22.1% (inactive)
12 | C=CCNc1nc(NCC=C)nc(N2CCN(C(c3ccc(F)cc3)c3ccc(F)cc3)CC2)n1 | 56.9% (active)
13 | O=Cc1ccccc1C=O | 12.2% (inactive)
14 | CC(=O)OC[C@H]1O[C@@H](n2ncc(=O)[nH]c2=O)[C@H](OC(C)=O)[C@@H]1OC(C)=O | 26% (inactive)
15 | Oc1cccc(O)c1O | 101% (active)
16 | CCCC(=O)O[C@]1(C(=O)CC)CC[C@H]2[C@@H]3CCC4=CC(=O)CC[C@]4(C)[C@H]3[C@@H](O)C[C@@]21C | 35.2% (inactive)
17 | OCCCc1ccccc1 | -15.8% (active)
18 | CC(C)C(=O)Nc1cccc(C2CN3CCSC3=N2)c1 (centres undefined) | 13% (inactive)
19 | CCNC(=O)[C@@H]1CCCN1C(=O)[C@H](CCCN=C(N)N)NC(=O)[C@H](CC(C)C)NC(=O)CNC(=O)[C@H](Cc1ccc(O)cc1)NC(=O)[C@H](CO)NC(=O)[C@H](Cc1c[nH]c2ccccc12)NC(=O)[C@H](Cc1cnc[nH]1)NC(=O)[C@@H]1CCC(=O)N1 ([pGlu]HWSYGLRP-NHEt) | 25.1% (inactive)
20 | CN1CC(O)c2cc(N=NC(N)=O)c(O)cc21 (centres undefined) | 4.9% (inactive)

Row | SMILES | viability decrease (inhibition)
21 | C[C@@H]1C[C@H]2[C@@H]3CCC4=CC(=O)C=C[C@]4(C)[C@@]3(F)[C@@H](O)C[C@]2(C)[C@@]1(O)C(=O)COC(=O)c1ccncc1 | 5.8% (inactive)
22 | c1ccc2[nH]ccc2c1 | 23.7% (inactive)
23 | O=C(O)COc1nn(Cc2ccccc2)c2ccccc12 | 12.1% (inactive)
24 | C[C@]12C=CC(=O)C=C1[C@@H](F)C[C@@H]1[C@@H]2[C@@H](O)C[C@@]2(C)[C@H]1CC[C@]2(O)C(=O)CO | 19.5% (inactive)
25 | O=S(=O)(O)CC(S)CS (centres undefined) | 3.8% (inactive)
26 | CCOC(=O)c1ccc(NC(=O)CN2CCCCC2)cc1 | 24.7% (inactive)
27 | CN1[C@@H]2CC[C@H]1CC(NC(=O)n1c(=O)[nH]c3ccccc31)C2 (some centres undefined) | 5.3% (inactive)
28 | Cc1cn([C@@H]2O[C@H](CO)[C@@H](O)[C@H]2F)c(=O)[nH]c1=O | 3.1% (inactive)
29 | Cc1ccc(O)c2ncccc12 | 27% (inactive)
30 | OCc1ccc(Cl)cc1Cl | 26.9% (inactive)
31 | CN(C)[C@@H]1C(=O)C(C(N)=O)=C(O)[C@@]2(O)C(=O)C3=C(O)c4c(O)cccc4C[C@H]3C[C@@H]12 | 100% (active)
32 | CCS(=O)(=O)c1ccc(OC)c(C(=O)OC)c1 | -1.8% (inactive)
33 | OC[C@H]1O[C@@H](n2cnc3c(=S)nc[nH]c32)[C@H](O)[C@@H]1O | 78.1% (active)
34 | NS(=O)(=O)c1cc(-c2nn[nH]n2)c(NCc2cccs2)cc1Cl | 2.3% (inactive)
35 | Cc1cc(CCCOc2c(C)cc(-c3noc(C(F)(F)F)n3)cc2C)on1 | 45.6% (inactive)
36 | Cc1c(C)n(Cc2ccccc2)c2ccc(C(=O)OCCN(C)C)cc12 | 88.7% (active)
37 | O=C1NC(c2ccccc2)(c2ccccc2)C(=O)N1COP(=O)(O)O | -3.4% (inactive)
38 | CC(C)=CCC/C(C)=C/CC/C(C)=C/C(=O)OCC(=O)[C@@]1(O)CC[C@H]2[C@@H]3CCC4=CC(=O)C=C[C@]4(C)[C@H]3[C@@H](O)C[C@@]21C | 86.2% (active)
39 | O=C1CC[C@H](C(=O)N2CCCCC2)N1 | -22% (inactive)

Reference: PubChem BioAssay
